{
  "source": "the supplement of paper PMC11732987",
  "about": "“Enantioselective OTUD7B fragment discovery through chemoproteomics screening and high-throughput optimisation” (Communications Chemistry, 2025)",
  "note": "Values without a mark were called inactive.",
  "data": [
    {"compound": "COc1cccc(CN(C)C(=O)CCl)c1", "test": "log2 ratio of Biotin-Ahx-Ub-VS probe labelling (compound/DMSO); higher = less target engagement, active = hit call of the paper (q ≤ 0.05, log2 ratio ≤ -1)", "details": "compound concentration: 50uM; treatment time: 3 h", "procedure": "(§1)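 Round 2 competitive ABPP in HEK293T lysate. Compounds were tested at 50 and 200 µM for 3 h, followed by Biotin-Ahx-Ub-VS enrichment and diaPASEF LC-MS/MS. Values are the average log2 ratio (compound/DMSO) from an unpaired t-test (n=3 treated, n=26 DMSO).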", "values": [
      {"target": "USP14 (UniProt P54578)", "log2 ratio of Biotin-Ahx-Ub-VS probe labelling": -0.0931},
      {"target": "ATXN3 (UniProt P54252)", "sequence (P54252 whole entry)": "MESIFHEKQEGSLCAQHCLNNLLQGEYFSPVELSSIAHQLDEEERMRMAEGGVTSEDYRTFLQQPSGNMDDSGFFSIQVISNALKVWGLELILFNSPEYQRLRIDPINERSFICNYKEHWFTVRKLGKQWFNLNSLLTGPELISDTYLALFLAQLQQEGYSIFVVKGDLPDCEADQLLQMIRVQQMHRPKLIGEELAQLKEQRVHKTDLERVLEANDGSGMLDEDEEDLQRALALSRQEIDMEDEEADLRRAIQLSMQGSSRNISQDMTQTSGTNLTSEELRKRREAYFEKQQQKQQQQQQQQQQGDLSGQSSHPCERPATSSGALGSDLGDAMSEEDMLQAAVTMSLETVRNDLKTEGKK", "log2 ratio of Biotin-Ahx-Ub-VS probe labelling": -0.217},
      {"target": "USP25 (UniProt Q9UHP3)", "log2 ratio of Biotin-Ahx-Ub-VS probe labelling": "-1.88 (active)"},
      {"target": "USP4 (UniProt Q13107)", "sequence (Q13107 whole entry)": "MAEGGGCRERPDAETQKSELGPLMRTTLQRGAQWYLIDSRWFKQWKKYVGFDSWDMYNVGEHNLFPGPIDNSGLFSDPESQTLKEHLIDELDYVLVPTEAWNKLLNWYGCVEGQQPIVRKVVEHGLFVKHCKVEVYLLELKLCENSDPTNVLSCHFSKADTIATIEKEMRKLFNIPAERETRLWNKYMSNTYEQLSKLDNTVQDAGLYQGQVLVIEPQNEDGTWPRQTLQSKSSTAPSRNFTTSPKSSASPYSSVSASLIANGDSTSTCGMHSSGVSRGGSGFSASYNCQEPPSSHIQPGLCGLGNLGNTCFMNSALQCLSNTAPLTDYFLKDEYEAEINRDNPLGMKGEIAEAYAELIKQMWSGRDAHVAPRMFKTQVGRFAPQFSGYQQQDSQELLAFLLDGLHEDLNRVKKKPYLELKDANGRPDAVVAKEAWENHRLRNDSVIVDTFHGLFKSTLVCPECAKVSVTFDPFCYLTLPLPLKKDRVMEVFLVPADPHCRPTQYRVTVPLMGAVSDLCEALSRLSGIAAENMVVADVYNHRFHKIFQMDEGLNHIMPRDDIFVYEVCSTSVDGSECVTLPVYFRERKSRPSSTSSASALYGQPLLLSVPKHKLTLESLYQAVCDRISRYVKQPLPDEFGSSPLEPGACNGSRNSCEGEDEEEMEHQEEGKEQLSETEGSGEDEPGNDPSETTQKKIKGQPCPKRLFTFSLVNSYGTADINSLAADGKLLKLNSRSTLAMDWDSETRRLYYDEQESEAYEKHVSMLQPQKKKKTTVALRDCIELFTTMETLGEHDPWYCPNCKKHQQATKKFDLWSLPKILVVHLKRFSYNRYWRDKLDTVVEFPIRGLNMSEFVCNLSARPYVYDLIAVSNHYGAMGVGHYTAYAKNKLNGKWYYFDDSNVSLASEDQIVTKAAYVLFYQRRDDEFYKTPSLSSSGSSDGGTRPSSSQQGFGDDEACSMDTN", "log2 ratio of Biotin-Ahx-Ub-VS probe labelling": "-1.18 (active)"},
      {"target": "OTUD4 (UniProt Q01804)", "log2 ratio of Biotin-Ahx-Ub-VS probe labelling": -0.113},
      {"target": "USP16 (UniProt Q9Y5T5)", "log2 ratio of Biotin-Ahx-Ub-VS probe labelling": 0.0263},
      {"target": "USP19 (UniProt O94966)", "log2 ratio of Biotin-Ahx-Ub-VS probe labelling": -0.209},
      {"target": "COPS5 (UniProt Q92905)", "log2 ratio of Biotin-Ahx-Ub-VS probe labelling": -0.236},
      {"target": "USP5 (UniProt P45974)", "log2 ratio of Biotin-Ahx-Ub-VS probe labelling": 0.274},
      {"target": "USP36 (UniProt Q9P275)", "log2 ratio of Biotin-Ahx-Ub-VS probe labelling": -0.0259},
      {"target": "YOD1 (UniProt Q5VVQ6)", "sequence (Q5VVQ6 whole entry)": "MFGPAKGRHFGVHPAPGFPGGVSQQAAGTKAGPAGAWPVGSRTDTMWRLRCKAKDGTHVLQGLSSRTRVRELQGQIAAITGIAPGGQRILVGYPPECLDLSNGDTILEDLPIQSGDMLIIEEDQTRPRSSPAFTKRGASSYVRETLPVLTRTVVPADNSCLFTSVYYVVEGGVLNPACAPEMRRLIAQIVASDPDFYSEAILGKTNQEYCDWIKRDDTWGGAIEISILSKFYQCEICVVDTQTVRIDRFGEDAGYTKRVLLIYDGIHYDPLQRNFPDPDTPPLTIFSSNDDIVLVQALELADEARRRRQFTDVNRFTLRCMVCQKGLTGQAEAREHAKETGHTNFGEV", "log2 ratio of Biotin-Ahx-Ub-VS probe labelling": 0.0405},
      {"target": "OTUD6B (UniProt Q8N6M0)", "log2 ratio of Biotin-Ahx-Ub-VS probe labelling": -0.149},
      {"target": "USP54 (UniProt Q70EL1)", "log2 ratio of Biotin-Ahx-Ub-VS probe labelling": "-2.86 (active)"},
      {"target": "USP9X (UniProt Q93008)", "sequence (Q93008 whole entry)": "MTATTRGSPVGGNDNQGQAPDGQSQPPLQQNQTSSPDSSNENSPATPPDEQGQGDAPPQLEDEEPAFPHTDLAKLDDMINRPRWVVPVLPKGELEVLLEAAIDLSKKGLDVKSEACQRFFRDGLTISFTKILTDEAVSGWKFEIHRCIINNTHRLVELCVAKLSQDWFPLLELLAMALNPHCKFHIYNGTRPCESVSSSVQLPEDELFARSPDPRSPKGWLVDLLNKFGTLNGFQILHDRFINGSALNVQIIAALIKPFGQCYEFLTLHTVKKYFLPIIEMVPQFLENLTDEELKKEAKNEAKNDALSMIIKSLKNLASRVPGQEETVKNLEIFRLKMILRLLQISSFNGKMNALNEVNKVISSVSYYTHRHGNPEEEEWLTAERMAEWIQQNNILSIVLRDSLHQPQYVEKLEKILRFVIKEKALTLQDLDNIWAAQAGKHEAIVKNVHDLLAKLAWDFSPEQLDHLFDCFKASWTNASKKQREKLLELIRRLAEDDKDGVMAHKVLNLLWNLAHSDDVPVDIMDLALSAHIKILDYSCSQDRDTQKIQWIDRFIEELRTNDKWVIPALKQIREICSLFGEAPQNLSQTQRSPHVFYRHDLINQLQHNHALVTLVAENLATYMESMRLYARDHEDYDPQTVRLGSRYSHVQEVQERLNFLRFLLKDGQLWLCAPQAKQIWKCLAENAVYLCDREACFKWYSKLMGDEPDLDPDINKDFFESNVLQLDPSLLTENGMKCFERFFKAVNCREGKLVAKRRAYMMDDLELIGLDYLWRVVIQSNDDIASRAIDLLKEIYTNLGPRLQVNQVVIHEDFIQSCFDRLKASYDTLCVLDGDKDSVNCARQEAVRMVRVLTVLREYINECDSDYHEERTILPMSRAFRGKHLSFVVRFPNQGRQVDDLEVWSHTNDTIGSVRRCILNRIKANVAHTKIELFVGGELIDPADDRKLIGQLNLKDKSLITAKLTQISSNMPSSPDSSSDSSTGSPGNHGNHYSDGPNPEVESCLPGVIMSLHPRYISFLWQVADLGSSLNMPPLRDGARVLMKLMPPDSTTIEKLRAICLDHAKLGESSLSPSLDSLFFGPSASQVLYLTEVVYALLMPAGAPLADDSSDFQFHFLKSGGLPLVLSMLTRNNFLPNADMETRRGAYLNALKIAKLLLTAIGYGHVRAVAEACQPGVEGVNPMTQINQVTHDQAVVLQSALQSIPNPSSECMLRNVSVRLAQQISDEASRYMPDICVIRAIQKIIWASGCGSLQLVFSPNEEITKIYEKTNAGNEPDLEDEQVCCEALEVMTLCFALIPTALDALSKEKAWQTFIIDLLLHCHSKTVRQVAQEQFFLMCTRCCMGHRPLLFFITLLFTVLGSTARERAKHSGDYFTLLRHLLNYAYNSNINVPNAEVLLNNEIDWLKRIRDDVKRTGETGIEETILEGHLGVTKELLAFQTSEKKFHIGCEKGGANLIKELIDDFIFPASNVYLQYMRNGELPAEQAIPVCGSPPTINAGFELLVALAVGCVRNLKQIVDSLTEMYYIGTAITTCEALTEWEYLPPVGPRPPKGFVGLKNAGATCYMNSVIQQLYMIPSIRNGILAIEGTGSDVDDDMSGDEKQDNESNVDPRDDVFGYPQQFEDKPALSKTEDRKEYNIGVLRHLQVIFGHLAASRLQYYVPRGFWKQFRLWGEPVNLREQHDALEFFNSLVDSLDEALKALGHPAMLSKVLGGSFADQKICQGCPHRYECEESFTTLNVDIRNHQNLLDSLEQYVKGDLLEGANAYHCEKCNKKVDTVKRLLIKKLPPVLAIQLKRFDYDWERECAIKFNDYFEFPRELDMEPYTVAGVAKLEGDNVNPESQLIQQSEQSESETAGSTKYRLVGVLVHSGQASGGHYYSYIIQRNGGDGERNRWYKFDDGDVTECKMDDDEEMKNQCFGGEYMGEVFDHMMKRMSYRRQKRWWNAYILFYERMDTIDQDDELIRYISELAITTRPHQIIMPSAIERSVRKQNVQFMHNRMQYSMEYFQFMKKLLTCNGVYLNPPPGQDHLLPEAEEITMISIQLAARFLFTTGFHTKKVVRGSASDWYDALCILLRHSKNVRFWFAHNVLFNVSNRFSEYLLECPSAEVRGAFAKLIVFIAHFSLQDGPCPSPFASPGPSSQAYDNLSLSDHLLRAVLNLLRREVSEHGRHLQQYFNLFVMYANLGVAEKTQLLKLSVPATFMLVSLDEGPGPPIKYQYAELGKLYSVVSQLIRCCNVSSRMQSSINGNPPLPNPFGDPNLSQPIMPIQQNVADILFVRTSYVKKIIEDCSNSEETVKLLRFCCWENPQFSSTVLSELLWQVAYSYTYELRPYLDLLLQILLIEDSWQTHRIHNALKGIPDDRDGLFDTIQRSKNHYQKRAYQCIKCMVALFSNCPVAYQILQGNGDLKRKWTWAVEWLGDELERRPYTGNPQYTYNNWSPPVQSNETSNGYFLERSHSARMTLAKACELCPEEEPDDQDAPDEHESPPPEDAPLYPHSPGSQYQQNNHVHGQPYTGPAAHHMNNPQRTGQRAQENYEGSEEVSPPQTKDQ", "log2 ratio of Biotin-Ahx-Ub-VS probe labelling": -0.0295},
      {"target": "MINDY4 (UniProt Q4G0A6)", "log2 ratio of Biotin-Ahx-Ub-VS probe labelling": 0.225},
      {"target": "OTUD7B (UniProt Q6GQQ9)", "log2 ratio of Biotin-Ahx-Ub-VS probe labelling": -0.372},
      {"target": "USP48 (UniProt Q86UV5)", "log2 ratio of Biotin-Ahx-Ub-VS probe labelling": -0.144},
      {"target": "USP42 (UniProt Q9H9J4)", "log2 ratio of Biotin-Ahx-Ub-VS probe labelling": 0.0563},
      {"target": "UniProt Q70EL2", "sequence (Q70EL2 whole entry)": "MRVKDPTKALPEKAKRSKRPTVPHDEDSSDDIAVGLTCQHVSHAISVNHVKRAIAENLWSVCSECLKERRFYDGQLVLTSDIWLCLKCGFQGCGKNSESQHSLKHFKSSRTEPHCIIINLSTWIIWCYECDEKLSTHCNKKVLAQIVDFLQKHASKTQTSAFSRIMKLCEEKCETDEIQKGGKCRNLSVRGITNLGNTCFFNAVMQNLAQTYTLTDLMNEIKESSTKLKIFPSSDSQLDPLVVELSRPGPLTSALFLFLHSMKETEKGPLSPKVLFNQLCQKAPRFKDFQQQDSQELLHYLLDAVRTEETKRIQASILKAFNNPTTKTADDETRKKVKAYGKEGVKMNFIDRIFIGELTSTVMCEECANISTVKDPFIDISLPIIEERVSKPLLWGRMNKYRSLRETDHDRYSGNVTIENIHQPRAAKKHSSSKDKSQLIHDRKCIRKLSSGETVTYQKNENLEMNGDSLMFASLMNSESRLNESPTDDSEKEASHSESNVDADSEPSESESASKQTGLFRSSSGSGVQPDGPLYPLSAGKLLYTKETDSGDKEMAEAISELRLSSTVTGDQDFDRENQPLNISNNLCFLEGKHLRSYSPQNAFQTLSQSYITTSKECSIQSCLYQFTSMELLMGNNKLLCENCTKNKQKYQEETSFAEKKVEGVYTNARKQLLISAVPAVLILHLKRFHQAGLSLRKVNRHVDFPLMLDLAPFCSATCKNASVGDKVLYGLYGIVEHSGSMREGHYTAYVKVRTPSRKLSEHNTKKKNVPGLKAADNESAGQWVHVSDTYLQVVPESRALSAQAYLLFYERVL", "log2 ratio of Biotin-Ahx-Ub-VS probe labelling": -0.17},
      {"target": "UniProt Q9UGI0", "log2 ratio of Biotin-Ahx-Ub-VS probe labelling": -0.354}
    ]},
    {"compound": "COc1cccc(CN(C)C(=O)CCl)c1", "test": "log2 ratio of Biotin-Ahx-Ub-VS probe labelling (compound/DMSO); higher = less target engagement, active = hit call of the paper (q ≤ 0.05, log2 ratio ≤ -1)", "details": "compound concentration: 200uM; treatment time: 3 h", "procedure": "as §1", "values": [
      {"target": "USP14 (UniProt P54578)", "log2 ratio of Biotin-Ahx-Ub-VS probe labelling": -0.202},
      {"target": "ATXN3 (UniProt P54252)", "log2 ratio of Biotin-Ahx-Ub-VS probe labelling": -0.786},
      {"target": "USP25 (UniProt Q9UHP3)", "log2 ratio of Biotin-Ahx-Ub-VS probe labelling": -0.899},
      {"target": "USP4 (UniProt Q13107)", "log2 ratio of Biotin-Ahx-Ub-VS probe labelling": -0.498},
      {"target": "OTUD4 (UniProt Q01804)", "log2 ratio of Biotin-Ahx-Ub-VS probe labelling": -0.21},
      {"target": "USP16 (UniProt Q9Y5T5)", "log2 ratio of Biotin-Ahx-Ub-VS probe labelling": -0.213},
      {"target": "USP19 (UniProt O94966)", "log2 ratio of Biotin-Ahx-Ub-VS probe labelling": -0.661},
      {"target": "COPS5 (UniProt Q92905)", "log2 ratio of Biotin-Ahx-Ub-VS probe labelling": -0.578},
      {"target": "USP5 (UniProt P45974)", "log2 ratio of Biotin-Ahx-Ub-VS probe labelling": 0.357},
      {"target": "USP36 (UniProt Q9P275)", "log2 ratio of Biotin-Ahx-Ub-VS probe labelling": 0.018},
      {"target": "YOD1 (UniProt Q5VVQ6)", "log2 ratio of Biotin-Ahx-Ub-VS probe labelling": -0.24},
      {"target": "OTUD6B (UniProt Q8N6M0)", "log2 ratio of Biotin-Ahx-Ub-VS probe labelling": -0.283},
      {"target": "USP54 (UniProt Q70EL1)", "log2 ratio of Biotin-Ahx-Ub-VS probe labelling": "-2.26 (active)"},
      {"target": "USP9X (UniProt Q93008)", "log2 ratio of Biotin-Ahx-Ub-VS probe labelling": -0.23},
      {"target": "MINDY4 (UniProt Q4G0A6)", "log2 ratio of Biotin-Ahx-Ub-VS probe labelling": 0.167},
      {"target": "OTUD7B (UniProt Q6GQQ9)", "log2 ratio of Biotin-Ahx-Ub-VS probe labelling": -0.803},
      {"target": "USP48 (UniProt Q86UV5)", "log2 ratio of Biotin-Ahx-Ub-VS probe labelling": -0.273},
      {"target": "USP42 (UniProt Q9H9J4)", "log2 ratio of Biotin-Ahx-Ub-VS probe labelling": 0.184},
      {"target": "UniProt Q70EL2", "log2 ratio of Biotin-Ahx-Ub-VS probe labelling": "-1.02 (active)"},
      {"target": "UniProt Q9UGI0", "log2 ratio of Biotin-Ahx-Ub-VS probe labelling": -0.0472}
    ]}
  ]
}
